# Experiments:
# Experiment in all cases: PBM binding z-score (relative to random genomic background probes); higher = stronger binding; sequences stand for … in GC…GCGATTGACAGCGTAGAATGAAGG
# [1] = system: RARb homodimer (NR concentration 270 nM)
# Procedure, shortened: (§1)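 Each nuclear receptor dimer, without ligand, was incubated for 1 h on custom Agilent 4×180K protein-binding microarrays. Binding was detected with antibodies against each partner (one per run), and scanned fluorescence was regression-normalized. The binding z-scores are referenced to random human genomic background probes.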
# [2] = system: RARg:RXRa (NR concentration 270 nM, RXRa partner concentration 90 nM)
# Procedure, shortened: as §1
# [3] = system: RARg homodimer (NR concentration 270 nM)
# Procedure, shortened: as §1
# [4] = system: RXRa DBDmut IVT, anti-RXR (DBD mutation: RXRa K156A/R161A, NR concentration 90 nM)
# Procedure, shortened: as §1
# [5] = system: RXRa homodimer (NR concentration 180 nM)
# Procedure, shortened: as §1
# [6] = system: THRa:RXRa (NR concentration 90 nM, RXRa partner concentration 90 nM)
# Procedure, shortened: as §1
# [7] = system: THRa homodimer (NR concentration 90 nM)
# Procedure, shortened: as §1
# [8] = system: VDR homodimer (NR concentration 270 nM)
# Procedure, shortened: as §1
Sequence,PBM binding z-score [1],PBM binding z-score [2],PBM binding z-score [3],PBM binding z-score [4],PBM binding z-score [5],PBM binding z-score [6],PBM binding z-score [7],PBM binding z-score [8]
CCTACTGGGCCAAAGATCATTGATTCCAATGCTC,-0.626,0.0876,-0.132,-0.275,0.0908,-0.415,-0.657,-0.324
TCGAGTACGTTACCAATGGGGCATTCAGCTTTCT,0.0384,-0.336,-0.335,3.13,-0.358,-0.315,-0.201,1.2
TCTTGTAGATCAACAGGAGGTTAAGAATGATCGA,0.596,1.13,0.374,0.333,0.964,0.774,-0.347,0.202
AGAACGAGGGCACGCTGAGTTGATACCAGAGTAG,1.13,1.91,2.16,1.46,1.44,1.74,0.271,1.98
ACAGACAGGTGAAGAAGGTAACTCAGGCTATCAT,0.685,0.696,0.885,-0.215,0.527,1.32,0.0297,-0.131
CAAACTAGGTCAAGGTCCAAGTCGGTTTGTGCCA,3.59,3.87,5.33,1.76,3,3.18,1.67,1.7
TCATATAGGTAAATGCTAGCTGAAAGTCCGATCT,-0.406,0.14,0.178,1.68,0.565,-0.388,-0.402,0.142
ATCTCTGGGTAAAGTTCAGTGAAAGATCGATAGA,2.68,2.19,2.4,1.43,1.57,1.11,0.412,1.62
GCGACTGGGGCATCATCAGGTTACCATAACTTAA,1.15,0.589,0.679,0.291,0.302,2.31,1.31,0.0657
TCTGCTAGGTCAACGATGGTCCGCTAATCTGCTA,2.94,3.75,4.7,1.2,2.3,2.56,0.713,-0.413
ATATTTAGGTTATCGGGTCATTCAGTTTGCGCAT,3.44,3.54,2.82,1.92,3.57,3.62,3.93,4.95
ATCGAAAGGTCGACGATGTGAGTATACACCGTTT,2.66,3.8,3.82,1.13,4.27,1.91,-0.483,0.438
TCAGACAGGTGAAAGTAACTCAGGTACGCAGTCG,0.326,0.474,0.598,1.01,0.974,0.472,-0.0578,-0.0124
ATATGTAGGTTACATCCGGGTCATTGAGGCTATG,3,3.72,2.07,1.25,3.12,3.92,2.69,2.7
CCGACTGGGGCAAAGGTTACAATACTCAGTACGA,2.22,3.61,2.01,0.382,4.11,1.8,-0.161,0.239
GGAACGATGGCAAGTTGATAGCAGAGTTTGATGG,-0.624,-0.353,-0.158,-0.0368,-0.123,-0.797,-0.814,0.0604
CGTCAAAGTTCAAGGTAACTTAACAGAAAGCAGC,3.81,5.06,6.29,4.24,4.36,2.71,0.957,2.74
GCATATAGGAAATACAAGGTGAAAGTCCGATTGT,0.623,0.263,0.484,0.294,0.281,1.94,0.81,-0.126
CCTAGCAGGCCAGCGTCACTCAAGCATTTCGCTT,-0.555,-0.553,-0.578,-0.0144,-0.744,-0.634,-0.783,-0.635
CATACAGGGTCAGCTATGCCAGAGTAGGGACGGC,2.98,4.2,4.27,1.55,4.14,2.75,0.818,1.06
CCAGACAGGTCAGAAGGTAACTCAGCCTCGATTA,2.66,3.85,3.63,1.34,2.61,1.39,0.239,0.366
CGTCCAAGATCAAGGTCAGTGAAAGAGACTCGAA,2.88,2.83,3.03,1.15,2.01,2.86,1.63,0.979
ACAGACAGGTGATAAAGGTAACTCAGGCTATCAT,0.459,0.384,0.498,-0.109,0.225,1.15,-0.0543,-0.632
GCTAACAGGCCATTTGGGTCACTCAATGACGGGC,2.13,1.1,1.63,0.69,1.06,2.13,0.884,0.601
TCATATAGGTAAACGGGTGAAAGTCCGTAAGTTA,0.485,0.423,0.128,1.05,1.03,0.421,-0.157,0.053
ATCGAAAGGTCGAGGTGAGCATAGAGAAAGGGAA,2.98,4.34,4.61,0.687,4.63,2.98,0.737,0.234
CCTCGGAGGACAACAGGAGGTTAGAGCTGCCAGA,1.12,0.878,1.47,0.257,-0.0815,1.19,0.00678,0.0214
GGAACGAGGGCATTCGAGTTGCTAGCATGGCGAT,0.541,0.857,1.12,2.88,0.425,2.25,-0.87,2.87
